Experimental data taken from the supplement of paper PMC4022240.
± gives the standard deviation.

T1: HaloTag-ATRX ADD domain (163-292)
T1 chain: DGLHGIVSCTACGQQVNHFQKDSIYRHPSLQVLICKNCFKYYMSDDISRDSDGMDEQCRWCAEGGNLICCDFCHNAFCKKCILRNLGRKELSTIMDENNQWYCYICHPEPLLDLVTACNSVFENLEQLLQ

B1: Unmod H1 variant A G K K A K K P A K A A A (peptide)
chain: AGKKAKKPAKAAA
B2: Unmod H1 variant K K L K K A T G A S K K S (peptide)
chain: KKLKKATGASKKS
B3: Unmod H1 variant E R G G V S L A A L K K A (peptide)
chain: ERGGVSLAALKKA
B4: Unmod H1 variant T K P G A S K V A T K T K (peptide)
chain: TKPGASKVATKTK
B5: Unmod H1 variant K T V K P K K V A K S P A (peptide)
chain: KTVKPKKVAKSPA

Molecular target: T1, HaloTag-ATRX ADD domain (163-292)
Test: peptide microarray binding signal (635 nm), min-max normalized on array (fraction of array maximum); higher = stronger binding
Details: peptide region: Unmod H1 variant; binder concentration: 50 nM
Procedure, shortened: (§1)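 Two probe formats were used for 1 h at 4°C: biotin-labelled HaloTag reader fusions (10 nM to 1 μM) with streptavidin-Alexa Fluor 647, and rabbit histone antibodies (1:10,000 to 1:2,000) with anti-rabbit Alexa 647. Both were applied to nitrocellulose arrays of histone 13-mer peptide–cellulose conjugates printed in triplicate with a Cy3 tracer and blocked overnight at 4°C. Signal was read at 635 nm and misprints at 532 nm on an Axon GenePix 4000B. Binding signal is expressed as the triplicate-spot mean intensity, min-max scaled for each library.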

Binder	peptide microarray binding signal
B1	0.0147 ± 0.00057
B2	0.0152 ± 0.00029
B3	0.0175 ± 0.00043
B4	0.0164 ± 0.00041
B5	0.0149 ± 0.00058

Same assay, conditions: peptide region: Unmod H1 variant; binder concentration: 500 nM

Binder	peptide microarray binding signal
B1	0.0114 ± 0.0028
B2	0.00691 ± 0.0006
B3	0.0165 ± 0.00037
B4	0.0137 ± 0.0012
B5	0.0041 ± 5.8e-05

Molecular target: HaloTag-ING2 PHD (mouse Ing2 200-280)
Test: as above
Details: peptide region: Unmod H1 variant; binder concentration: 10 nM
Procedure, shortened: as §1

Binder	peptide microarray binding signal
B1	0.00507 ± 0.00099
B2	0.00161 ± 6.7e-05
B3	0.0122 ± 0.00043
B4	0.00215 ± 5e-05
B5	0.001552 ± 9.3e-06

Same assay, conditions: peptide region: Unmod H1 variant; binder concentration: 100 nM

Binder	peptide microarray binding signal
B1	0.00539 ± 0.00095
B2	0.0034 ± 0.00046
B3	0.0252 ± 0.0017
B4	0.00694 ± 0.00026
B5	0.00369 ± 0.00015

Molecular target: anti-H3K4me3 antibody ab8580
Test: as above
Details: peptide region: Unmod H1 variant; binder concentration: 1:2,000 dilution
Procedure, shortened: as §1

Binder	peptide microarray binding signal
B1	0.000585 ± 4.5e-05
B2	0.000396 ± 1.2e-05
B3	0.00283 ± 4.9e-05
B4	0.00117 ± 0.00015
B5	0.0005286 ± 5.1e-06

Same assay, conditions: peptide region: Unmod H1 variant; binder concentration: 1:10,000 dilution

Binder	peptide microarray binding signal
B1	0.000856 ± 8.9e-06
B2	0.000856 ± 8.9e-06
B3	0.00496 ± 0.00014
B4	0.00097 ± 9.9e-06
B5	0.000799 ± 8.3e-06

Molecular target: anti-H3K9me3 antibody ab8898
Test: as above
Details: peptide region: Unmod H1 variant; binder concentration: 1:2,000 dilution
Procedure, shortened: as §1

Binder	peptide microarray binding signal
B1	0.000181
B2	0.000257 ± 2.5e-05
B3	0.00225 ± 8.6e-05
B4	0.000302 ± 6.2e-06
B5	0.000121 ± 2.7e-06

Same assay, conditions: peptide region: Unmod H1 variant; binder concentration: 1:10,000 dilution

Binder	peptide microarray binding signal
B1	0.000692 ± 7.3e-06
B2	0.000461
B3	0.00283 ± 4.9e-05
B4	0.000692 ± 7.3e-06
B5	0.000461
